Screening results deposited in PubChem by National Center for Advancing Translational Sciences (NCATS).
The list is not random: actives were taken first. Their share in the collection is about 19%.
DT40 TDP1 CPT: growth inhibition of DT40 Tdp1-/-;hTDP1 cells with camptothecin (screen for TDP1 inhibitors); chicken DT40 Tdp1-/-;hTDP1 cells + 20 nM CPT, ATP luminescence, 48 h; Potency, µM (doses to about 46.2 µM), without a hit: top-dose activity change, negative = growth inhibition, most hits filed as inhibitors; 420,000 compounds, 12% hits; AID 686979; note: potency is the fitted concentration of half-maximal effect; nearly all actives have a fitted effect of over 55% in size
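Cell growth measured by CellTiter-Glo luminescence after a minimum 48 h, 37 C compound exposure with 20 nM CPT in Tdp1-knockout DT40 cells stably expressing hTDP1, seeded 400/well; qHTS titration format.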
ELG1 DNA repair: ELG1-dependent DNA repair inhibition. HEK293T ELG1-luciferase reporter, luminescence, 16 h; DNA damage induced by 5-fluorouridine. Potency, µM (doses to about 46.1 µM), for the others: top-dose activity change, negative = inhibition, hits mostly inhibitors. 330,000 compounds, 2.3% hits; note: potency is the fitted concentration of half-maximal effect; nearly all actives have a fitted effect of over 55% in size
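Overnight (16 hr) co-exposure of 2,000 cells/well to 5-fluorouridine and compound at 37 °C preceded detection. Luciferase was quantified via ONE-Glo luminescence; loss of signal denotes inhibition.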
DT40 TDP1 no CPT: qHTS for Inhibitors of human tyrosyl-DNA phosphodiesterase 1 (TDP1): qHTS in cells in absence of CPT. DT40 Tdp1-/- hTDP1 cells, no CPT, ATP luminescence, 48 h. Potency, µM (titrated, usually from 46.2 µM), for the others: top-dose activity change, negative = growth inhibition, actives largely listed as inhibitors. 420,000 compounds, 15% hits; note: potency is the fitted concentration of half-maximal effect; nearly all actives have a fitted effect of over 55% in size
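Cells were dispensed at 400 per well, compounds added by pin tool, plates incubated ≥48 hr at 37 °C, then CellTiter-Glo added for 30 min at room temperature before luminescence reading. Line: DT40 Tdp1-/- complemented with hTDP1; camptothecin omitted.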
HT1080 IDH1KD tx: HT-1080 IDH1 knockdown cell toxicity (counter line) | HT-1080 IDH1 knockdown viability, ATP luminescence, 48 h | 360,000 compounds, 2% hits | AID 686971 | Potency, µM (doses to about 46.1 µM), inactives show at the top dose activity, negative = toxicity, actives largely listed as cytotoxic;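 note: potency is the fitted concentration of half-maximal effect; 0% = DMSO wells and -100% = cell-free medium wells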
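Viability of IDH1-knockdown HT-1080 fibrosarcoma cells was assessed by CellTiter-Glo after 48 h at 37 °C with titrated compound; concentration-effect curves were classified by fit quality and response size.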
HT1080NT lethal: kills 2HG-producing HT-1080-NT fibrosarcoma cells. HT-1080-NT fibrosarcoma viability, CellTiter-Glo ATP luminescence, 48 h. Potency, µM (top dose mostly 46.1 µM), for the others: at the highest dose activity, negative = less viability, hits mostly cytotoxic. 360,000 compounds, 1.6% hits. AID 686970;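 note: NT is the 2HG producing partner of a matched IDH1 knockdown line; potency is the fitted concentration of half-maximal effect; 0% = DMSO-treated cells and -100% = media-only wells without cells; nearly all actives have a fitted effect of over 55% in size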
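Read-out is CellTiter-Glo luminescence after 10 minutes at room temperature, following 48 hours' compound treatment of HT-1080-NT cells (750 cells/well, RPMI, 5% FBS, 37 degrees C).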
IL-1B inflam inh: inflammasome signaling inhibition, IL-1 beta readout. THP-1 LPS/ATP IL-1B secretion, AlphaLISA, 16 h; hits give low values. activity change, % at 57.5 µM. 360,000 compounds, 4.7% hits; in the data active = activity change below about -50%; inconclusive = mostly about -30% to -49%
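Secreted IL-1B measured by AlphaLISA bead assay after 16 h compound exposure of THP-1 cells; compounds (final up to 57.5 uM) added 1 h before LPS (250 ng/mL) and ATP (1.25 mM) stimulation; lower signal means less secretion.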
* marks the source's active call; other numbers are inactive results; ? = inconclusive; · = no result shown; [ ] = another dose, or the depositor's remark. Unless noted, calls come from the whole dose curve; as a rule, active = well fitted curve in the direction sought with a large enough effect; inconclusive = small, poorly fitted or top-dose-only effect, or another doubt; inactive = no such curve, though single readings can be large; an effect the other way counts as inactive or inconclusive. Unless noted, % is set by controls: 0 for no effect and ±100 for the full control effect.

SMILES | DT40 TDP1 CPT | ELG1 DNA repair | DT40 TDP1 no CPT | HT1080 IDH1KD tx | HT1080NT lethal | IL-1B inflam inh
O=C(COc1ccc2c(-c3ccccc3)cc(=O)oc2c1)NCC(O)c1ccccc1 (stereo unspecified) | -25% | -2% | -24% | 12% | 13% | 7
CSC1=NC2(CCN(C(=O)NC3CCCCC3)CC2)N=C1c1ccc(C)c(C)c1 | -9% | · | -3% | · | · | ·
COCCCn1c(=O)c2ccccc2n(Cc2ccccc2C)c1=O | ? | -6% | ? | -3% | -12% | -13
CCCCOc1ccc(CNC(=O)c2ccc(NC(=O)N3CCCCc4ccccc43)cc2)cc1 | 18µM* | · | 26µM* | · | · | ·
O=c1[nH]/c(=C/c2ccc3c(c2)OCO3)c(=O)[nH]/c1=C\c1ccc2c(c1)OCO2 | -5% | · | -27% | · | · | ·
CCc1nc2ccc(C(=O)Nc3cccc(NS(C)(=O)=O)c3)cn2c1N(CC)CCOC | ? | · | ? | 23% | 9% | 15
CCOc1ccccc1OCCCC(=O)N1CCN(S(=O)(=O)c2ccc(C)cc2C)CC1 | 21µM* | ? | -57% | -25% | -6% | 0
O=c1c2nncn2c2cccnc2n1CCNc1ncc(C(F)(F)F)cc1Cl | -4% | -5% | -15% | 3% | -16% | -16
CCOCCCN1C(=O)C(=O)N(CC(=O)N2c3ccccc3NC(=O)CC2C)C1=O (stereo unspecified) | -11% | 2% | -3% | 6% | 4% | -4
CO[C@H]1C[C@@H]2CC[C@@H](C)[C@@](O)(O2)C(=O)C(=O)N2CCCC[C@H]2C(=O)O[C@H]([C@H](C)C[C@@H]2CC[C@@H](O)[C@H](OC)C2)CC(=O)[C@H](C)C=C(C)[C@@H](O)[C@@H](OC)C(=O)[C@H](C)C[C@H](C)/C=C/C=CC=C1C | 0.0024µM* | · | 0.0047µM* | · | · | ·
Cc1ccc(-c2nc3ncccc3o2)cc1NC(=O)c1ccc(-c2cccc(Cl)c2C)o1 | ? | · | 0% | · | · | ·
CC(=O)Nc1cccc(-c2ccnc3c2CC(C)(C(=O)Nc2ccc(F)c(Cl)c2)O3)c1 (stereo unspecified) | ? | · | ? | ? | ? | 0
O=C(CP(=O)(c1ccccc1)c1ccccc1)N/N=C/c1cc(Br)cc(Br)c1O | 15µM* | -5% | 15µM* | ? | -10% | 65
CN(O)/C=c1/ccc2c(n1)C(=O)C=CC=2 | 4.6µM* | -28% | 4.6µM* | ? | ? | 70
O=c1c2ccccc2sn1-c1ccc(S(=O)(=O)N2CCCC2)cc1 | 3.3µM* | 16% | 5.2µM* | -3%[9.24 µM] | -1% | -102*
CC(C)CC(COCc1ccc(Cl)cc1)N1CCN(C(=O)c2ccc(Cl)cc2Cl)CCC1=O (stereo unspecified) | 23µM* | 23µM* | ? | ? | ? | 0
Cc1ccc(Cn2c(C3CCCN3c3nc(C)cs3)nc3cc(C(=O)NCCCO)ccc32)cc1 (stereo unspecified) | -15% | · | 2% | 6% | -5% | -3
CC(=O)Nc1ccc(OCC(O)Cn2c3ccccc3c3ccccc32)cc1 (stereo unspecified) | ? | 18µM* | ? | ? | -13% | -21
COc1ccc(C2=Nn3c(nnc3-c3ccccc3OC)SC2)cc1OC | 0.0052µM* | -10% | 0.0058µM* | ? | 0.46µM* | 1
CCOc1ccc(Cl)cc1CNCCCSc1nnnn1C | -26% | · | -29% | · | · | ·
CCc1ccc(OCC(=O)Nc2cc3oc4ccccc4c3cc2OC)c(Br)c1 | -5% | · | -14% | · | · | ·
CCC(CC)C(=O)Nc1ccc(S(=O)(=O)N2CCC(c3nc4ccccc4s3)CC2)cc1 | 6% | · | -21% | · | · | ·
O=[N+]([O-])c1cc2ncccc2c2ncccc12 | 6.5µM* | · | 4.6µM* | -25% | ? | ?
Cc1ccc(C(=O)N2CCN(c3ccc(C(F)(F)F)cn3)CC2)c(C)c1 | 16µM* | -5% | 21µM* | -18% | -7% | 8
COC(=O)Cc1ccc(NC(=S)NCc2ccccc2OC)cc1 | ? | 15% | ? | 16% | 15% | 10
COCCNC(=O)CN1CCN(S(=O)(=O)c2ccc3c(c2)CCCC3)CC1 | -9% | 18% | -12% | -3% | 6% | 18
